Results on 23 molecules are retold here after PubChem BioAssay (NCATS).

Assay [1] in a line: qHTS Assay for Lipid Storage Modulators (AID 1519; calls by dose curve; on activity change, negative = inhibition: on the % scale 0 is the no-effect control and ±100 the full control effect). The note with it: Drosophila S3 cells, BODIPY lipid droplet/cell ratio, laser cytometry, cells loaded with oleic acid; for activity change, negative = inhibition: at 25.7 µM (top of the series). In short, it runs like this:
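Cells seeded at 5,000 per well were treated with compounds over a concentration series and loaded with oleic acid (400 uM, as added). Lipid droplet fluorescence (488 nm excitation, 500-530 nm channel) was read by laser-scanning cytometry and normalized to 20 uM Triacsin C.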
In general terms: Quantitative high-throughput screening tests each substance at several concentrations.

Assay [2] is described as follows: Cell Viability - LYMP2-026 (AID 989).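 Further: cells exposed to compound for 24 h at 37 °C; nearly all actives have a fitted effect of over 50% in size.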 Further: potency means the concentration at half of the fitted maximal effect. The note with it: LYMP2-026 lymphoblastoid cell viability, qHTS; series mostly up to 92.2 µM. The method, boiled down: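 Acute toxicity screen in complete culture medium, with 24 hr compound exposure at 37 C. Viability read as cellular ATP via luciferase reaction, with tetraoctylammonium bromide (6.4pM to 92 uM) as positive control.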

Assay [3] in a line: Cell Viability - LYMP1-002 - Assay at 24 hr (AID 993). Further: potency means the concentration at half of the fitted maximal effect. The note with it: LYMP1-002 lymphoblastoid cells viability; series mostly up to 92.2 µM. The method, boiled down: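 Viability was judged from intracellular ATP using a luciferase read-out, following a 24-hour compound incubation at 37 C of lymphoblastoid cells seeded at 2500 per well. Concentration-response data were fitted to the Hill equation for AC50.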

Assay [4] is described as follows: Cell Viability - LYMP1-002 - Assay at 40 hr (AID 994). Further: nearly all actives have a fitted effect of over 60% in size. Further: potency means the concentration at half of the fitted maximal effect. The following applies: LYMP1-002 lymphoblastoid cell viability; series mostly up to 92.2 µM. The method, boiled down: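 Concentration-dependent ATP loss after 40 hr treatment at 37 C defined toxicity; AC50 values were obtained by fitting the standard Hill equation.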
Assay [5] can be described thus: qHTS Assay for Identification of Small Molecule Inducers of Hypoxia Response (AID 2120; active means well fitted curve in the direction sought with a large enough effect in the signal ratio, with a control signal flat, not every such curve was filed as active; the % refers to the signal ratio; further: 0% is about no effect). The note with it: hypoxia response reporter cells, beta-lactamase ratio readout; series mostly up to 104 µM. The method, boiled down:
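HRE-bla ME-180, 2500 cells/well, 0.5% dialyzed FBS medium; cpd titration, 17 h 37 degrees C; CCF4 2.5 h RT; Ex 405, Em 460/530 ratio -> %Activity, AC50.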

In assay [6] the target is Alpha-galactosidase (Coffea arabica) (UniProt Q42656). The assay is described as follows: Counterscreen for Glucocerebrosidase Inhibitors: qHTS Assay for Coffee Bean alpha-Galactosidase at pH 5.9 (AID 998).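 Further: plate controls were uninhibited enzyme for no effect and no-enzyme basal signal for full effect.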 The following applies: coffee bean alpha-galactosidase enzyme assay; series mostly up to 76.9 µM. The method, boiled down: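 In 50 mM citric acid pH 5.9 with 0.005% Tween-20, coffee bean enzyme hydrolyses 80 uM 4-MU alpha-D-galactopyranoside over 20 min at RT. Activity is normalized to controls; AC50 comes from Hill-modelled concentration-response data.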
On the technique in general: The purpose of a counterscreen is to sort out artefacts and off-target activity.

Assay [7] in a line: qHTS for differential inhibitors of proliferation of Plasmodium falciparum line 7G8 (AID 1815).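 Further: potency means the concentration at half of the fitted maximal effect; parasite growth measured after three days of incubation.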 The note with it: Plasmodium falciparum 7G8 proliferation inhibition; series mostly up to 28.7 µM.
Assay [8] can be described thus: qHTS for differential inhibitors of proliferation of Plasmodium falciparum line GB4 (AID 1816).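 Further: potency means the concentration at half of the fitted maximal effect; parasite growth measured after 72 h incubation.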 The following applies: Potency: Plasmodium falciparum GB4 proliferation inhibition; series mostly up to 28.7 µM.
Assay [9] in a line: qHTS for differential inhibitors of proliferation of Plasmodium falciparum line 3D7 (AID 1876). Further: potency means the concentration at half of the fitted maximal effect. The note with it: P. falciparum 3D7 proliferation inhibition; series mostly up to 28.7 µM.
Assay [10] in a line: qHTS for differential inhibitors of proliferation of Plasmodium falciparum line D10 (AID 1877).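 Further: potency means the concentration at half of the fitted maximal effect; parasites grown with compound for 72 h before DNA staining.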 The note with it: series mostly up to 28.7 µM.
Assay [11] is described as follows: qHTS for differential inhibitors of proliferation of Plasmodium falciparum line Dd2 (AID 1882). Further: potency means the concentration at half of the fitted maximal effect; nearly all actives have a fitted effect of over 65% in size. The note with it: Potency: Plasmodium falciparum Dd2 proliferation inhibition; series mostly up to 28.7 µM. The method, boiled down: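 RBC culture, 0.3% parasitemia / 2.5% Hct final; cpd added by pin tool in DMSO; 72 h, 37 C, 5% CO2; lysis buffer + SYBR Green I, o/n RT dark; FI 485/535; norm. to artemisinin 0.29 uM and DMSO.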

Assay [12] in a line: qHTS for differential inhibitors of proliferation of Plasmodium falciparum line W2 (AID 1883).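 Further: potency means the concentration at half of the fitted maximal effect; parasites grown with compound for 72 h before lysis and staining.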 The following applies: Potency: Plasmodium falciparum W2 proliferation inhibition; series mostly up to 28.7 µM.
Assay [13] in a line: qHTS for differential inhibitors of proliferation of Plasmodium falciparum line HB3 (AID 1886).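 Further: potency means the concentration at half of the fitted maximal effect; parasites grown with compound for 72 h before SYBR Green readout.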 The note with it: Potency: Plasmodium falciparum HB3 proliferation inhibition; series mostly up to 28.7 µM.
The target in assay [14] is Ferritin light chain (Equus caballus) (UniProt P02791). The assay is described as follows: qHTS Validation Assay for Identification of Novel General Anesthetics (AID 2323). Further: on the % scale 0 is the no-effect control and ±100 the full control effect. The following applies: horse apoferritin, anesthetic-site fluorescent probe displacement; series mostly up to 76.9 µM. The method, boiled down:
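10 uM horse-spleen apoferritin + 1-AMA (50% saturated, PBS); cpd pin-transferred, 10 min RT. Ex 380/Em 535 nm endpoint. Activity normalized between free 1-AMA and 1-AMA/apoferritin; 4-parameter Hill fit of concentration-response.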

Where [15] appears, read: measured here: cell count channel max response.
Setting [16] is: measured here: lipid channel max response.

Results filed as inconclusive are left out. Where a structure was tested more than once in an assay, its records may differ in their call. Calls of active or inactive are those of the source. Unless noted, the call rests on the fitted dose curve; in most records, active means well fitted curve in the direction sought with a large enough effect; inconclusive means small, poorly fitted or top-dose-only effect, or another doubt; inactive means no such curve, though single readings can be large; an effect the other way counts as inactive or inconclusive.

Sequence of Alpha-galactosidase (Coffea arabica) (Q42656 whole entry, looked up): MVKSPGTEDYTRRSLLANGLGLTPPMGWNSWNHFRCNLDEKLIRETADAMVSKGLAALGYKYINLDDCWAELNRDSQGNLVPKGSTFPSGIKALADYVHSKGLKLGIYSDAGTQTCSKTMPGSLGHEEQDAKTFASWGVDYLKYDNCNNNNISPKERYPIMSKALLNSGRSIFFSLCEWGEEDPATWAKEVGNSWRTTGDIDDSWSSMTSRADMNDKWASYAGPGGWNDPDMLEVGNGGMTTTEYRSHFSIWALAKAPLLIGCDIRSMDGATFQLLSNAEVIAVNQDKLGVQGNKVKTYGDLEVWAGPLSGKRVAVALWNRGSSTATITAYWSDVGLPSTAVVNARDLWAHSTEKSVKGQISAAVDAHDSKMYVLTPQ
Sequence of Ferritin light chain (Equus caballus) (P02791 2-175 limits assumed): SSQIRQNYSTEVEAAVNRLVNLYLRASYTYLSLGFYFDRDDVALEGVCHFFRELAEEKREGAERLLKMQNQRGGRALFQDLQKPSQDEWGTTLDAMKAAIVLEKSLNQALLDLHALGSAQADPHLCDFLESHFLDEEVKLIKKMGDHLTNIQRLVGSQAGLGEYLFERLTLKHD

With `OC(c1ccccc1)(c1ccccc1)C1CCNCC1`, the activity change, negative = inhibition in assay [1] is -3.2% (inactive). The max response in assay [1] (setting [15]) is -4.3%; in [1] (setting [16]), -6.81%.
In the case of `O=C(CCCN1CCC(n2c(=O)[nH]c3ccccc32)CC1)c1ccc(F)cc1`, the activity change, negative = inhibition in assay [1] is 0.264% (inactive). Besides, the max response in assay [1] (setting [15]) was -5.85%; in assay [1] (setting [16]), -3.11%.
Turning to `Oc1c(Br)cc(Br)cc1Br`, the Potency entry in assay [2], in assay [3] and in assay [4] was “inactive” throughout. Also, in assay [5], the outcome was inactive.
As to `Clc1ccccc1C(c1ccccc1)(c1ccccc1)n1ccnc1`, the result in assay [6] was inactive.
With `C[C@@H]1C[C@@H]([C@H](O)CC2CC(=O)NC(=O)C2)C(=O)[C@@H](C)C1`, the Potency in [2] is 1 µM (active); in [4], 1.26 µM (active) and inactive. In addition, in [3], the Potency entry is “inactive”. In [5], the outcome was inactive.
Regarding `C[N+](C)(C)CCCCCCCCCC[N+](C)(C)C`, the Potency in assay [7] is 5.01 µM (active); in assay [8], 3.98 µM (active); in [9], 0.355 µM (active); in assay [10] it was 1.26 µM (active); in assay [11], 10 µM (active); in [12] it was 0.562 µM (active). Moreover, the Potency in assay [13] was 1.78 µM (active). For the same molecule, the result in assay [14] was inactive.
As for `O=C(O)c1cccnc1Nc1cccc(C(F)(F)F)c1`, the molecule was classed as inactive in [6].
With `NS(=O)(=O)c1cc2c(cc1Cl)NCNS2(=O)=O`, in [6], the molecule was called inactive.
`Brc1c(NC2=NCCN2)ccc2nccnc12`: the outcome in assay [14] was inactive.
As to `Cc1ccc(C(=O)Nc2ccc(S(=O)(=O)O)c3cc(S(=O)(=O)O)cc(S(=O)(=O)O)c23)cc1NC(=O)c1cccc(NC(=O)Nc2cccc(C(=O)Nc3cc(C(=O)Nc4ccc(S(=O)(=O)O)c5cc(S(=O)(=O)O)cc(S(=O)(=O)O)c45)ccc3C)c2)c1`, the outcome in assay [6] was inactive.
As to `O=C(Nc1ccc([N+](=O)[O-])cc1Cl)c1cc(Cl)ccc1O`, the molecule was called inactive in assay [6].
Still for that read-out and setting: as for `O=C1NCN(c2ccccc2)C12CCN(CCCC(c1ccc(F)cc1)c1ccc(F)cc1)CC2`, the entry is “inactive”; as for `CN1[C@@H]2CC[C@H]1CC(OC(=O)c1c[nH]c3ccccc13)C2` (some centres undefined), “inactive”; as for `CNC[C@H](O)c1ccc(O)c(O)c1`, “inactive”.
Consider `O=C(CCNNC(=O)c1ccncc1)NCc1ccccc1`, for which the result in [6] was inactive.
As for `NC(N)=N/N=C/c1c(Cl)cccc1Cl`, the Potency in assay [7] was 11.2 µM (active); in assay [8], 11.2 µM (active); in [9], 6.31 µM (active); in assay [10], 11.2 µM (active); in assay [12], 3.98 µM (active); in [13], 6.31 µM (active).
With `Oc1ccc(Cl)cc1Sc1cc(Cl)ccc1O`, in assay [4], the Potency is 50.1 µM (active).
As to `COP(=O)(OC)OC=C(Cl)Cl`, the Potency result in [2] and in assay [3] was “inactive” in each case. The Potency in [4] is 12.6 µM (active) and inactive. For the same molecule, the result in [5] was inactive.
Take `CN(C)C(=S)SSC(=S)N(C)C`: the Potency was 0.316 µM (active) in assay [3] and 3.98 µM (active) in assay [4]. For the same molecule, in [5], the outcome was inactive.
As for `Cc1nc2sccn2c(=O)c1CCN1CCC(=C(c2ccc(F)cc2)c2ccc(F)cc2)CC1`, in [6], the outcome was inactive.
With `C[n+]1cc2c3c(ccc2c2ccc4cc5c(cc4c21)OCO5)OCO3`, the molecule was called inactive in [6].
Consider `O=C(CCl)c1ccc(Cl)cc1Cl`, for which the figures for the Potency in assay [2], in assay [3] and in assay [4] were 6.31 µM (active), 15.8 µM (active) and 25.1 µM (active), respectively.
As to `CCCCCCCCCCCC[N+](C)(C)CCOc1ccccc1`, the Potency was 39.8 µM (active) in assay [2], 7.94 µM (active) in [3] and 31.6 µM (active) in assay [4].
